PubChem BioAssay
Calls of active or inactive are those of the source.

Legend:
[1] = optical density shifts of acrAB sulA E. coli – strain DRC41, OD650, 48 h, E. coli filamentation inducer project, primary screen (AID 1152); conditions: higher = more signal, called active from +8 up or from −8 down;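 also: E. coli MC1000 strain DRC41 lacking acrAB efflux pump and sulA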
[2] = probe aLefty1 binding on compound microarray – biochemical, small-molecule microarray, 635/667 nm fluorescence, primary screen (AID 1153); conditions: higher = more signal;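 also: score merges spot fluorescence with signal-to-noise ratio from the scanned slide images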
[3] = plasmodial surface anion channel blockers, osmotic lysis – cell-based, P. falciparum Indochina, OD700, 1 h, primary screen (AID 1154); conditions: P. falciparum Indochina infected RBC osmotic lysis, higher = more signal, called active from +8 up or from −8 down
[4] = plasmodial surface anion channel blockers, osmotic lysis – cell-based, P. falciparum Indochina, OD700, 2 h, primary screen (AID 1155);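 also: lysis reports solute entry through the parasite surface anion channel PSAC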; conditions: P. falciparum Indochina infected erythrocytes, higher = more signal, called active from +8 up or from −8 down
[5] = changes in parasitized red cell lysis, either direction – P. falciparum Indochina, OD700, 3 h, PSAC antagonist project, primary screen (AID 1156); conditions: P. falciparum-infected erythrocytes, osmotic lysis, higher = more signal, called active from +8 up or from −8 down
[6] = plasmodial surface anion channel blockers, osmotic lysis – cell-based, P. falciparum Indochina, OD700, 18 h, primary screen (AID 1157); conditions: P. falciparum Indochina infected erythrocytes, osmotic lysis OD700, 18 h; higher = more signal, called active from +8 up or from −8 down
[7] = S6 kinase pathway phospho-S6 level changes – cell-based, A549, cytoblot, luminescence, serum-stimulated, primary screen (AID 1158); conditions: 5 h, higher = more signal;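 also: serum-stimulated A549 lung adenocarcinoma cells; signal is phosphorylated S6 detected by cytoblot immunostaining with HRP secondary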
[8] = biological target: NADPH oxidase 2 (Homo sapiens) (UniProt P04839); assay: compounds shifting NOX2 Amplex Red fluorescence – cell-based, HEK293-NOX2, PMA-stimulated, NOX inhibitor project, primary screen (AID 1159); conditions: 45 min, higher = more signal, called active from +8 up or from −8 down; also: test concentration not given here
[9] = biological target: NADPH oxidase 4 (Homo sapiens) (UniProt Q9NPH5); assay: compounds shifting NOX4 Amplex Red fluorescence – cell-based, HEK293-NOX4, tetracycline-induced, NOX inhibitor project, primary screen (AID 1160); conditions: HEK293-NOX4, Amplex Red H2O2 fluorescence, 45 min; higher = more signal, called active from +8 up or from −8 down
[10] = biological target: NADPH oxidase 5 (Homo sapiens) (UniProt Q96PH1); assay: compounds shifting NOX5 Amplex Red fluorescence – cell-based, HEK293-NOX5, NOX inhibitor project, primary screen (AID 1161); conditions: HEK293-NOX5, ionomycin, 45 min, higher = more signal
Chain of NADPH oxidase 5 (Homo sapiens) (Q96PH1 whole entry, looked up): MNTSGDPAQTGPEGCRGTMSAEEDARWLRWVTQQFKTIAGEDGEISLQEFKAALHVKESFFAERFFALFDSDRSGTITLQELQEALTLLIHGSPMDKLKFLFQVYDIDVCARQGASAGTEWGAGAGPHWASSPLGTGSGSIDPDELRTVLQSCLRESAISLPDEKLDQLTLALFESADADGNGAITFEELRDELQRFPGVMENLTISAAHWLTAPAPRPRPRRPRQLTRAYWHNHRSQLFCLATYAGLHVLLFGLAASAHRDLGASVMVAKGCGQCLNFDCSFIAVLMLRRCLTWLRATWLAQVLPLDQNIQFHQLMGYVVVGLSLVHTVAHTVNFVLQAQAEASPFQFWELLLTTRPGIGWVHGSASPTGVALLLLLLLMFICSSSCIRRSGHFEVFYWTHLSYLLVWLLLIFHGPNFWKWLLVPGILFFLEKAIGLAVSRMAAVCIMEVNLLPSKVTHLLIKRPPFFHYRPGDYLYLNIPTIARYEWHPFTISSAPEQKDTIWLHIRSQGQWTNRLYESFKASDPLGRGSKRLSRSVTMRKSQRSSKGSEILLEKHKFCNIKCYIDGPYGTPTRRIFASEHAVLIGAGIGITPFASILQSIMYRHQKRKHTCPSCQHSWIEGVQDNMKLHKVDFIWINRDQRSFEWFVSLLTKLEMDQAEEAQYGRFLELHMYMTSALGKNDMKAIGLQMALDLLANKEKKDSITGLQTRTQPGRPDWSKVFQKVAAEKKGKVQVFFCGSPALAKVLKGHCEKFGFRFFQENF

Chain of NADPH oxidase 4 (Homo sapiens) (Q9NPH5 whole entry, looked up): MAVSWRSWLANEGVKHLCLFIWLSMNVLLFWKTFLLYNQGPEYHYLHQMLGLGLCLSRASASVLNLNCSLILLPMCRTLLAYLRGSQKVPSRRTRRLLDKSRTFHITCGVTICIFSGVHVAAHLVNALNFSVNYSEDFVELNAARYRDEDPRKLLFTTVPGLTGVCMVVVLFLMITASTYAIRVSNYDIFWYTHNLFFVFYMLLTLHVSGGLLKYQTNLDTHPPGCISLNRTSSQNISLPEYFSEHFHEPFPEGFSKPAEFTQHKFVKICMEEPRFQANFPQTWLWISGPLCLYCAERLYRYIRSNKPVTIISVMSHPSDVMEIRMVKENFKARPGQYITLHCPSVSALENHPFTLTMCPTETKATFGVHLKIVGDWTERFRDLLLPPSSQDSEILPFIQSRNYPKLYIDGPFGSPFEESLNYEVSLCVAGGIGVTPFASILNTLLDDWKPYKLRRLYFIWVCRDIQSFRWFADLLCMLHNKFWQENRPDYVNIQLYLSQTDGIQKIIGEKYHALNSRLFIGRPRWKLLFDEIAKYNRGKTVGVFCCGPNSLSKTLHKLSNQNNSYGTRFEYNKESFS
Chain of NADPH oxidase 2 (Homo sapiens) (P04839 whole entry, looked up): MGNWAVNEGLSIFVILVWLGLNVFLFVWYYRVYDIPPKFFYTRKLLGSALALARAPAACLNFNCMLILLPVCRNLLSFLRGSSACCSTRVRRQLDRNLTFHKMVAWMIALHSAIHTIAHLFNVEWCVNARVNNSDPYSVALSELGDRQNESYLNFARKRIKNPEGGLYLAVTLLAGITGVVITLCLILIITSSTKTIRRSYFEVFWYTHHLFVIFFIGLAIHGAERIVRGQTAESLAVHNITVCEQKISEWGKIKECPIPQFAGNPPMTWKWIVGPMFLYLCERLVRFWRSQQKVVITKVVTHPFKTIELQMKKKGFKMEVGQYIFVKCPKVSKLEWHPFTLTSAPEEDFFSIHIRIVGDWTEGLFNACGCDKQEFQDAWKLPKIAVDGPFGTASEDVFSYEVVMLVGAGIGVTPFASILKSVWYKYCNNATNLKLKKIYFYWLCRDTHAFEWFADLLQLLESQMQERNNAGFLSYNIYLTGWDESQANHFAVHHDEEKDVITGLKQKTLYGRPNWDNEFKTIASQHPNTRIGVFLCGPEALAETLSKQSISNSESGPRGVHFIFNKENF

SMILES	z-score [1]	composite z-score [2]	z-score [3]	z-score [4]	z-score [5]	z-score [6]	z-score [7]	z-score [8]	z-score [9]	z-score [10]
CCOC(=O)C[C@H]1[C@H](OC(=O)Cc2ccc3c(c2)OCO3)[C@@H](NC(=O)c2ccc3ccccc3n2)c2cc(OCCCO)ccc2N1C(=O)c1ccc2ccccc2n1	3.01 (inactive)	0.103	15.8 (active)	2.25 (inactive)	-1.37 (inactive)	-0.0077 (inactive)	1.3	0.11 (inactive)	0.204 (inactive)	-2.65
CC1CC/C=C\[C@H]2OC34C=CCN(c5ccc(Cl)cc5)C(=O)[C@H]3N(C(C)CO)C(=O)[C@]4(C)C2C(=O)O1 (stereo not given in full)	0.346 (inactive)	-0.284	0.685 (inactive)	0.67 (inactive)	0.335 (inactive)	0.281 (inactive)	0.116	0.889 (inactive)	-0.383 (inactive)	1.17
CC(C)(C)OC(=O)CC[C@@]1(C(=O)NCC(O)CO)N=C(c2ccc(OCCCO)cc2)O[C@@H]1c1ccccc1CN=[N+]=[N-] (stereo not given in full)	0.399 (inactive)	0.258	25.3 (active)	5.67 (inactive)	0.814 (inactive)	0.936 (inactive)	0.906	1.18 (inactive)	0.87 (inactive)	0.416
CCCCC=C[C@@H](NC(=O)OCc1ccccc1Cl)c1ccccc1	-2.07 (inactive)	2.4	0.278 (inactive)	0.894 (inactive)	0.806 (inactive)	0.887 (inactive)	-0.0327	0.027 (inactive)	-0.52 (inactive)	1.24
COc1cc(OC)c(C(O)C2C=CC3C(=O)N(Cc4ccccc4)C(=O)C3N2n2cnnc2)cc1Br (stereo not given)	-1.21 (inactive)	0.0509	-0.0011 (inactive)	-0.731 (inactive)	1.34 (inactive)	-2.29 (inactive)	1.71	-3.2 (inactive)	-1.35 (inactive)	-3.53
C=CCC(OC(C)=O)[C@@H]1[C@@H](N(Cc2cccc3ccccc23)C(=O)Cc2ccc(OC)cc2)c2cc(OCCCO)ccc2N1C(=O)c1ccc(-c2ccccc2)cc1 (stereo not given in full)	-0.62 (inactive)	0.0429	0.0926 (inactive)	0.299 (inactive)	-0.278 (inactive)	0.263 (inactive)	0.0614	-1.33 (inactive)	-0.257 (inactive)	-1.21
[N-]=[N+]=Nc1ccccc1C[C@]1(C(=O)NCCN2CCOCC2)COC(c2ccc(OCCCO)cc2)=N1	1.87 (inactive)	0.111	21.5 (active)	4.14 (inactive)	2.57 (inactive)	0.913 (inactive)	0.148	2.89 (inactive)	1.12 (inactive)	-0.481
CN(C)C(=O)[C@@]1(Cc2ccccc2CN=[N+]=[N-])N=C(c2ccc(OCCCO)cc2)O[C@H]1c1ccccc1N=[N+]=[N-]	-0.383 (inactive)	1.48	29.9 (active)	26.7 (active)	2.61 (inactive)	6.04 (inactive)	1.76	-3.42 (inactive)	-0.18 (inactive)	-2.56
COCCOC(=O)N1C(=O)[C@@]2(c3cc(C#CCC(C(=O)OC)C(=O)OC)ccc31)[C@H](c1ccc(OCCO)cc1)N1[C@H](c3ccccc3)[C@H](c3ccccc3)OC(=O)[C@H]1[C@@H]2C(=O)N1CCc2cc(OC)c(OC)cc2C1	-0.0746 (inactive)	0.269	6.85 (inactive)	2.56 (inactive)	0.324 (inactive)	1.78 (inactive)	-0.215	2.22 (inactive)	1.17 (inactive)	1.29
CC(C)NC(=O)[C@@]1(C)c2ccccc2C(=O)N(Cc2ccc(OC(F)(F)F)cc2)[C@H]1c1ccc(CO)cc1	-0.362 (inactive)	0.0004	2.96 (inactive)	0.857 (inactive)	1.89 (inactive)	0.254 (inactive)	0.0795	0.415 (inactive)	-0.667 (inactive)	1.99
COc1cc2c(cc1O)C(c1ccc(CN3CCCC3)cc1)N(Cc1cc3c(cc1Br)OCO3)CC2 (stereo not given)	-2.4 (inactive)	-0.138	3.92 (inactive)	0.984 (inactive)	0.782 (inactive)	0.526 (inactive)	0.0637	-3.51 (inactive)	-2.64 (inactive)	-3.57
CC#CCO[Si](C#Cc1ccccc1)(C(C)C)C(C)C	-0.112 (inactive)	-0.193	0.175 (inactive)	-0.286 (inactive)	-0.975 (inactive)	-0.4 (inactive)	-1.16	-2.19 (inactive)	-0.176 (inactive)	-0.624
O=C1C2C=CC(C(O)C3CC=CCC3)N(Nc3ccccc3)C2C(=O)N1c1ccccc1 (stereo not given)	-1.5 (inactive)	0.663	3.38 (inactive)	-0.228 (inactive)	1.53 (inactive)	-1.33 (inactive)	0.879	-3.1 (inactive)	-4.95 (inactive)	-6.07
COC(=O)[C@@]1(Cc2ccc(OC)cc2)[C@H]2c3cc(C(=O)N(C)C)n(Cc4ccc(OC(F)(F)F)cc4)c3C[C@H]2CN1C(=O)c1ccccc1	-1.81 (inactive)	0.407	0.404 (inactive)	0.542 (inactive)	0.219 (inactive)	0.569 (inactive)	-1.19	0.262 (inactive)	-0.787 (inactive)	-0.499
COc1cc(NN2C(C(O)c3ccc(N(C)C)cc3)C=CC3C(=O)N(c4ccccc4)C(=O)C32)cc(OC)c1OC (stereo not given)	-2.71 (inactive)	0.315	1.76 (inactive)	-0.891 (inactive)	0.742 (inactive)	-0.765 (inactive)	1.15	-2.65 (inactive)	-4.37 (inactive)	-4.75
CCCC=C(CCC)[C@@H](NS(=O)(=O)c1ccc(C(F)(F)F)cc1)c1ccccc1	-2.49 (inactive)	0.379	0.669 (inactive)	0.546 (inactive)	0.248 (inactive)	0.567 (inactive)	-0.286	-0.832 (inactive)	-1.74 (inactive)	2.42
COc1cc(C(O)C2C=CC3C(=O)N(C)C(=O)C3N2Nc2ccccc2)cc(OC)c1OC (stereo not given)	-0.283 (inactive)	0.923	1.28 (inactive)	1.01 (inactive)	0.508 (inactive)	1.07 (inactive)	-0.802	-1.41 (inactive)	-2.12 (inactive)	-2.14
COc1ccc([Si](C)(C)[C@@H]2[C@@H](CCO)O[C@]3(C(=O)N(Cc4ccccc4)c4ccc(N5CCOC5=O)cc43)[C@H]2C)cc1	0.519 (inactive)	0.042	3.02 (inactive)	-0.0856 (inactive)	0.796 (inactive)	-1.09 (inactive)	2.12	-0.245 (inactive)	0.699 (inactive)	-1.07
